Inconclusive results are not listed. Active and inactive are the calls of the source. How the source made its calls, unless noted: active means hit-call score of the fitted dose curve at least 0.9, where 1 is the maximum; inconclusive means response in the unintended direction; inactive means score below 0.9.
Tests used:
[1] = TOX21_p53_BLA_p3_viability: Viability Assessment in the Tox21 HCT-116 p53 Agonism Beta-lactamase Assay, Phase 3 (AID 2283593);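 further: cells exposed to compound for 16 h before reading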
How it was run: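 HCT116 cells, 4000/well, dosed 5 h after plating by pin transfer (217-fold dilution from DMSO stock) and incubated 16 h at 37C, 5% CO2. Viability read as ATP luminescence with CellTiter-Glo after 30 min at room temperature.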

[2] = target: Cellular tumor antigen p53 (Homo sapiens) (UniProt P04637); test: TOX21_p53_BLA_p3_ratio: Tox21 HCT-116 p53 Agonism Beta-lactamase Assay, Ratio, Phase 3 (AID 2283596)
Cellular tumor antigen p53 (Homo sapiens), sequence (P04637 whole entry, looked up): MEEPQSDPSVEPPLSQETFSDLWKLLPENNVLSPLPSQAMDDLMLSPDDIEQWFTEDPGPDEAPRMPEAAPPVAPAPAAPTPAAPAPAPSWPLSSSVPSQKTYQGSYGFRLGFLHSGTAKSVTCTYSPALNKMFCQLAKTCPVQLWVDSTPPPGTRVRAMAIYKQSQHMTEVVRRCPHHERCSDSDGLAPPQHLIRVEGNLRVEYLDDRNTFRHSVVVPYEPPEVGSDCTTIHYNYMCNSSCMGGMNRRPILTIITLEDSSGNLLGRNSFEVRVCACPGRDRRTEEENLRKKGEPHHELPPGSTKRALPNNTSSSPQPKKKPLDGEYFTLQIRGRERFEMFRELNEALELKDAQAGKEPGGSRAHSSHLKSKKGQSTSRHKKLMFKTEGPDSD
How it was run: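 Cells were seeded at 4000/well, rested 5 h at 37C, then dosed with DMSO compound solutions (217-fold dilution) for 16 h. CCF4-AM substrate was loaded for 2 h at room temperature, and the 460/530 nm emission ratio was fitted for gain of signal versus DMSO.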

[3] = target: Cellular tumor antigen p53 (Homo sapiens) (UniProt P04637); test: TOX21_p53_BLA_p5_ratio: Tox21 HCT-116 p53 Agonism Beta-lactamase Assay, Ratio, Phase 5 (AID 2283599)
How it was run: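 HCT-116 p53-bla cells (4000/well) plated 5 h, dosed with compound (217-fold DMSO dilution) for 16 h at 37 C; CCF4-AM substrate 2 h at room temperature. Activity is the 460/530 nm emission ratio (405 nm excitation), fitted in gain-of-signal direction versus DMSO.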

[4] = TOX21_p53_BLA_p5_viability: Viability Assessment in the Tox21 HCT-116 p53 Agonism Beta-lactamase Assay, Phase 5 (AID 2283600)
How it was run: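 Viability came from CellTiter-Glo ATP luminescence, read after 30 min at room temperature. Before this, HCT-116 p53-bla cells (4000/well) had 16 hours of compound exposure at 37C, with DMSO stocks diluted 217-fold on transfer.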

[5] = target: Cellular tumor antigen p53 (Homo sapiens) (UniProt P04637); test: TOX21_p53_BLA_p2_ratio: Tox21 HCT-116 p53 Agonism Beta-lactamase Assay, Ratio, Phase 2 (AID 2283592)
How it was run: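 Read-out is the blue/green (460/530 nm, 405 nm excitation) ratio after 2 h CCF4-AM loading, fitted as gain versus DMSO. Compounds, pinned at 217-fold dilution from DMSO stocks, stayed 16 h on HCT-116 beta-lactamase reporter cells seeded 5 h earlier.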

[6] = CCTE_Harrill_HTTr_Viability_MCF7: CCTE's 6-hour Cell Viability Assessment for the High-Throughput Transcriptomics (HTTr) Platform, in MCF-7 cells cultured in DMEM + 10% fetal bovine serum, Harrill Lab (AID 2284010; active means hit-call score of the fitted dose curve at least 0.9, where 1 is the maximum; inactive means score below 0.9)
How it was run: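 Propidium iodide exclusion, imaged by high-content analysis, gauged viability after a six-hour exposure across eight concentrations. Cells were MCF-7 grown in DMEM with 10% fetal bovine serum; fits run in both directions against DMSO.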

[7] = CCTE_Harrill_HTTr_Apoptosis_MCF7: CCTE's 6-hour Apoptosis Assessment for the High-Throughput Transcriptomics (HTTr) Platform, in MCF-7 cells cultured in DMEM + 10% fetal bovine serum, Harrill Lab (AID 2284011; active means hit-call score of the fitted dose curve at least 0.9, where 1 is the maximum; inactive means score below 0.9)
How it was run: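 High-content imaging of CellEvent Caspase 3/7 Green signal follows a six-hour exposure, with eight concentrations per chemical. MCF-7 cells grown in DMEM plus 10% fetal bovine serum; activity fitted in both directions against DMSO.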

[8] = TOX21_p53_BLA_p4_viability: Viability Assessment in the Tox21 HCT-116 p53 Agonism Beta-lactamase Assay, Phase 4 (AID 2283597);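 further: hits lower the luminescence signal meaning cytotoxicity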
How it was run: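 Cytotoxicity as reduced cellular ATP (CellTiter-Glo luminescence, 30 min room temperature), measured in the same wells following the CCF4 FRET p53 reading. Human HCT-116 cells received compounds in DMSO (217-fold dilution) for 16 h.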

[9] = target: Cellular tumor antigen p53 (Homo sapiens) (UniProt P04637); test: TOX21_p53_BLA_p4_ratio: Tox21 HCT-116 p53 Agonism Beta-lactamase Assay, Ratio, Phase 4 (AID 2283601)
How it was run: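 HCT-116 p53 beta-lactamase reporter cells (4000/well) preincubated 5 h, then compound (217-fold dilution of DMSO stock) for 16 h at 37C. CCF4-AM substrate added 2 h at room temperature; 460/530 nm emission ratio fitted upward versus DMSO.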

[10] = target: PGR (gene 5241) (UniProt P06401); test: TOX21_PR_BLA_Followup_Antagonist_ratio: Tox21 HEK293 Progesterone Receptor (PR) Antagonism Beta-lactamase Follow-Up Assay, Ratio (AID 2283934);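 further: PR-UAS-bla HEK293T cells stimulated with 1 nM R5020 agonist for 16 hr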
PGR (gene 5241), sequence (P06401 whole entry, looked up): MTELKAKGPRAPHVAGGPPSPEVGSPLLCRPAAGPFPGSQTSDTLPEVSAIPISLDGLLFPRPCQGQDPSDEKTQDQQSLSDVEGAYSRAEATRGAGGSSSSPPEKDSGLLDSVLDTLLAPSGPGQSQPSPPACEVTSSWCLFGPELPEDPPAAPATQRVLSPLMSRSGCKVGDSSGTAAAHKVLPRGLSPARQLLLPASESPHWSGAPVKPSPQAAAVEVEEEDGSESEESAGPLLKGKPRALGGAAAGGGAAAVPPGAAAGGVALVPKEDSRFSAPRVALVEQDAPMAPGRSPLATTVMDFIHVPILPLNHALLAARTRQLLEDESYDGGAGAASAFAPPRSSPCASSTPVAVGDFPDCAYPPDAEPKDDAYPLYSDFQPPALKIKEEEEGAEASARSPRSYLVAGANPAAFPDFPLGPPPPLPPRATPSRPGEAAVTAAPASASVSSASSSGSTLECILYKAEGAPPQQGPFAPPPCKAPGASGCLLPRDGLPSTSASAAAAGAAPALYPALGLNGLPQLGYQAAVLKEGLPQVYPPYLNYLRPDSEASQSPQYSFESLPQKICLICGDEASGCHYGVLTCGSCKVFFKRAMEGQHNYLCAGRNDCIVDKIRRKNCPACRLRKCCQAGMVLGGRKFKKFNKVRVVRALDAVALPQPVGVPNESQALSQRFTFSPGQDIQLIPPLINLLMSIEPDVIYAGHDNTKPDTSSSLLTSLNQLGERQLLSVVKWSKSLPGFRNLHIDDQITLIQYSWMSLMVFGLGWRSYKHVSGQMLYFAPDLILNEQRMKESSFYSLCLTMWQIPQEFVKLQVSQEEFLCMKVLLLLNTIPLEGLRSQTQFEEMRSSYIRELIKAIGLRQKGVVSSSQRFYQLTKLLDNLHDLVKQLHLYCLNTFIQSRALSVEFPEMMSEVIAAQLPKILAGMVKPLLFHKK
How it was run: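 Readout is the blue/green (ch2/ch1) substrate cleavage ratio after 2 hours at room temperature, following 16 hr co-treatment of PR-bla HEK293T cells with compound and 1nM promegestone. Multiplexed CellTiter-Glo viability flags cytotoxicity; DMSO baseline.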

[11] = TOX21_PR_BLA_Followup_Agonist_viability: Viability Assessment in the Tox21 HEK293 Progesterone Receptor (PR) Agonism Beta-lactamase Follow-Up Assay (AID 2283935);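 further: signal loss means lower viability so actives are cytotoxic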
How it was run: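 Run multiplexed with the beta-lactamase FRET read, this endpoint measures ATP by CellTiter-Glo luminescence (30 min, room temperature). PR-UAS-bla HEK293T cells received compound 6 hr after plating and were then incubated 16 hr at 37C in 2% stripped serum.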

[12] = TOX21_PR_BLA_Followup_Antagonist_viability: Viability Assessment in the Tox21 HEK293 Progesterone Receptor (PR) Antagonism Beta-lactamase Follow-Up Assay (AID 2283936);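 further: cells exposed to compound with R5020 agonist for 16 h; hits lower the luminescence signal meaning cytotoxicity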
How it was run: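 PR-UAS-bla HEK293T cells in medium with 2% charcoal-stripped FBS were treated with compounds plus R5020 for 16 hr at 37C. After the beta-lactamase read, CellTiter-Glo was added to the same wells and luminescence read after 30 min at room temperature.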

[13] = TOX21_PR_LUC_Followup_Antagonist_viability: Viability Assessment in the Tox21 HEK293 Progesterone Receptor (PR) Antagonism Luciferase Follow-Up Assay (AID 2283940)
How it was run: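 Viability counter-readout: cellular ATP measured by luciferase luminescence after 16 h compound exposure at 37C of HEK293-PR-A-luc cells, which had been cultured in charcoal-stripped serum and seeded 5 h beforehand.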

[14] = TOX21_PR_LUC_Followup_Agonist_viability: Viability Assessment in the Tox21 HEK293 Progesterone Receptor (PR) Agonism Luciferase Follow-Up Assay (AID 2283941);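 further: loss of signal means cytotoxicity so actives lower viability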
How it was run: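 Cytotoxicity counter-readout in the PR-A luciferase reporter line HEK293, with 16 h compound exposure at 37C after cells were cultured in charcoal-stripped serum. Cellular ATP quantified by CellTiter-Glo luminescence.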

Measured: outcome

NC(=S)C(N)=S
inactive: [1] | [2] | [3] | [4]

CCCCc1c(C)nc(NCC)nc1OS(=O)(=O)N(C)C
inactive: [5] | [3] | [6] | [7]

CC(C)CCC(=O)O[C@H]1CC[C@H]2[C@@H]3CCC4=CC(=O)CC[C@]4(C)[C@H]3CC[C@]12C
inactive: [1] | [2] | [3] | [4]

OC(Cn1cncn1)(c1ccc(F)cc1)c1ccccc1F (stereo not given)
inactive: [5] | [8] | [3] | [6] | [7]

CC(C)(C#N)C(C)(C)C#N
inactive: [1] | [2] | [8] | [3] | [4] | [9]

COc1ccc2c3c1O[C@H]1[C@H](O)CC[C@H]4[C@@H](C2)N(C)CC[C@@]341
inactive: [2] | [8] | [4] | [9]

O=C1CC(=O)NC(=O)N1
inactive: [1] | [8] | [3] | [9]

NCCc1ccc(O)cc1
inactive: [2] | [3]

CCSCc1ccccc1OC(=O)NC
inactive: [1] | [4] | [9]

CC(=O)CC(c1ccc(Cl)cc1)c1c(O)c2ccccc2oc1=O (stereo not given)
inactive: [1] | [8]

C[C@]12CC[C@H]3[C@@H](CCC4=CC(=O)CC[C@@H]43)[C@@H]1CC[C@@H]2OC(=O)CCc1ccccc1
inactive: [1] | [2] | [9] | [10] | [11] | [12] | [13] | [14]

COP(N)(=S)Oc1ccccc1C(=O)OC(C)C (stereo not given)
inactive: [2] | [8] | [3] | [4] | [9]

C1CCNCC1
inactive: [1] | [2] | [3] | [9]
